A selection: hits, their analogues and other compounds. The true share with any hit is near 19%.
Shiga toxin inh = Shiga toxin inhibition | Vero cells, Shiga toxin protein synthesis inhibition reporter | inhibition, % at 38.7 µM | actives 9.2% (n = 290,000); in the data active means inhibition mostly above about 28%, no sharp cut-off; inactive means mostly below about 43%; further: 0% is about no effect
Pf growth 96h = P. falciparum growth inhibition at 96 hours | P. falciparum luciferase reporter growth, 96 h | Potency, µM (doses to about 28.7 µM), inactives show top-dose activity change, negative = inhibition, most hits filed as inhibitors | actives 6.9% (n = 320,000); further: potency means the concentration at half of the fitted maximal effect; on the % scale 0 is the no-effect control and ±100 the full control effect
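96 h incubation, 37 C, 5% CO2, of luciferase-reporter P. falciparum-infected RBCs (2% hematocrit, 0.05% parasitemia final) with test compounds; endpoint luminescence.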
SARS PLpro yeast = SARS-CoV PLP inhibition in yeast; S. cerevisiae expressing SARS-CoV PLpro, growth rescue; actives 0.19% (n = 330,000); AID 485353; Potency, µM (top dose mostly 32.9 µM), for the others: top-dose activity, positive = growth rescue, usual class: activators; calls by dose curve; further: potency means the concentration at half of the fitted maximal effect; 0% is about no effect; nearly all actives have a fitted effect of over 55% in size
AMA1 RON2 block = disrupts binding of P. falciparum AMA1 to RON2; AlphaScreen AMA1-biotinylated RON2 peptide binding; actives 0.2% (n = 360,000); Potency, µM (top dose mostly 58.2 µM), for inactives: at the highest dose activity change, negative = inhibition, usual class: inhibitors; AID 720542;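 further: potency means the concentration at half of the fitted maximal effect; 0% = vehicle wells and -100% = peptide control; nearly all actives have a fitted effect of over 45% in size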
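AMA1 (3D7) with his tag at 25 nM final met compounds first, then biotinylated RON2 peptide at 25 nM; detection used donor plus acceptor beads, 10 µg/mL apiece, read by AlphaScreen after 30 min at room temperature.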
CHX counter = counter-screen hit for Shiga toxin inhibitors, cycloheximide | max response, % | AID 2314 | actives 12% (n = 300,000) | cell reporter, cycloheximide protein synthesis inhibition counterscreen; in the data active means max response mostly above about 13%, no sharp cut-off; inactive means mostly below about 14%; further: read at 38.3 µM for the half of the compounds with a filed dose; 0% is about no effect
Pf growth 48h = P. falciparum growth inhibition at 48 hours (one generation); P. falciparum luciferase growth in erythrocytes, 48 h; Potency, µM (top dose mostly 28.7 µM), inactives show at the highest dose activity change, negative = inhibition, most hits filed as inhibitors; actives 5.9% (n = 310,000); further: potency means the concentration at half of the fitted maximal effect; on the % scale 0 is the no-effect control and ±100 the full control effect
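Luciferase-expressing P. falciparum in infected erythrocytes (2% hematocrit, 0.1% parasitemia final) in RPMI 1640/0.5% Albumax were exposed to compound for 48 hours at 37 C, 5% CO2; growth read as luminescence.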
Numbers without * were called inactive; ? = inconclusive; . = no result shown; [ ] = dose if it differs, or a comment. Unless noted, the call rests on the fitted dose curve; in most records, active means well fitted curve in the direction sought with a large enough effect; inconclusive means small, poorly fitted or top-dose-only effect, or another doubt; inactive means no such curve, though single readings can be large; an effect the other way counts as inactive or inconclusive.

SMILES	Shiga toxin inh	Pf growth 96h	SARS PLpro yeast	AMA1 RON2 block	CHX counter	Pf growth 48h
COc1ccccc1C(=O)Nc1cccc(-c2cn3ccsc3n2)c1	42*	.	-27%	.	27*	-9%
O=C(Nc1nc2cc3c(cc2s1)OCO3)c1ccco1	86*	86%	-5%	4%	49*	36%
CCCCOc1ccc(C(=O)N/C(=C\c2ccc(OC)cc2)C(=O)OCc2ccco2)cc1	8	44%	-5%	-7%	-2	?
O=C(Nc1sc2c(c1C(=O)O)CCCCC2)c1cccs1	129*	403%	-25%	0%	66*	228%
O=C(c1cc2cc(F)ccc2[nH]1)N1CCN(C(=O)c2ccco2)CC1	-1	?	2%	3%	8	?
CCc1ccc(-c2cc(C)no2)cc1S(=O)(=O)N1CCN(c2cccc(C)c2C)CC1	-6	12µM*	-4%	-10%	8	5.2µM*
COc1ccc(C2/C=C\CN(C(=O)c3ccc(C)cc3)C(C)C(=O)N2Cc2ccc(F)cc2)cc1 (centres undefined)	144*	.	.	.	83*	.
COc1ccc(Cn2c(/C=C/c3ccccc3)nc3ccccc32)cc1	82*	-113%	-22%	33%	65*	5%
COc1ccc(-n2c(C)cc(/C=N/Nc3nc(N4CCOCC4)nc(N4CCOCC4)n3)c2C)cc1	-11	?	15%	8%	-4	?
CCOc1cc(/C=N/NC(=O)C(=O)Nc2cc(Cl)ccc2C)ccc1O	-4	?	1%	38%	9	7%[5.75 µM]
CCCn1c(=O)c2ccccc2n2c(SCc3nc4ccccc4s3)nnc12	142*	10µM*	3%	2%	31*	103%
COC(=O)c1cc2sc(Cl)cc2n1CC(=O)Nc1ccc(OC)c(OC)c1OC	16	21%	0%	36%	-3	0.41µM*
Cc1ccc(/C(O)=C2/C(=O)C(=O)N(CCN3CCOCC3)C2c2cccnc2)cc1 (centres undefined)	12	?	16%	0%	-2	5%
CN1CCN(c2nc3c(c(=O)n(C)c(=O)n3C)n2Cc2ccccc2F)CC1	11	-21%	3%	-12%	0	-14%
Clc1ccc(-c2cc3ccccc3[nH]2)cc1	110*	271%	-3%	0%	62*	167%
Cc1cccc(N=C2NC(=O)/C(=C\c3cccs3)S2)c1	67*	14%	-14%	17%	34*	30%
Cc1c(C(=O)Nc2ccc(S(=O)(=O)Nc3ncccn3)cc2)oc2ccccc12	.	8%	-8%	-3%	.	?
O=c1[nH]c(-c2ccccn2)nc(C(F)(F)F)c1Br	15	7.4µM*	-6%	-74%	-3	5.9µM*
Cc1c(C)n(Cc2ccc(F)cc2)c2ccc(C(=O)NCCCN3CCOCC3)cc12	-4	33%	2%	-23%	-5	9.3µM*
CC(=O)Nc1ccc(NC(=O)CC(c2ccccc2)c2ccccc2)cc1	1	134%	.	5%	-4	12µM*
Cc1cc(C)cc(-n2ncc3c2CCCC3NC(=O)c2cc(C)oc2C)c1 (centres undefined)	9	36%	-38%	-1%	8	-15%
CCCc1nc2cc(CC(=O)OC)ccc2o1	17	50%	-7%	-4%	22*	12%
O=C(CN1C(=O)CCC1=O)Nc1nc(-c2ccc3ccccc3c2)cs1	96*	84%	1%	-7%	40*	133%
COc1ccc(C2/C=C\CN(Cc3ccc(N(C)C)cc3)CC(=O)N2Cc2ccc(F)cc2)cc1 (centres undefined)	-3	?	-2%	16µM*	-4	?
O=C(c1cc2ccccc2o1)N1CCOCC1	.	?	1%	0%	.	?
SMILES	Shiga toxin inh	Pf growth 96h	SARS PLpro yeast	AMA1 RON2 block	CHX counter	Pf growth 48h
CC1Cc2ccccc2N1C(=O)CNc1ccccc1N1CCCCC1 (centres undefined)	18	13µM*	-4%	?	1	?
CC(C)C[C@H](NC(=O)c1[nH]cnc1C(=O)N[C@H](C)c1ccccc1)C(=O)OCc1ccccc1	-8	?	0%	101%	-1	?
CC(C)(O)C(=O)N/N=C\c1ccc(OC/C=C/c2ccccc2)cc1	45	?	-2%	0%	32*	-8%
O=C(NCc1nc2ccccc2[nH]1)C1=C[C@H](c2ccc(C(F)(F)F)cc2)C[C@H](OCCCCO)O1	.	.	.	73%	.	.
Cc1c(C(=O)NC(C)C)c(-c2ccccc2)nn1-c1ccccc1	3	-25%	8%	-7%	5	-5%
O=C(N/N=C/c1ccncc1)c1sc2ccccc2c1Cl	18	?	-10%	15%	13	-8%
COc1ccc(F)c(CN2CCCC(CO)(Cc3cccc(Cl)c3)C2)c1 (centres undefined)	-2	-29%	0%	-3%	-5	-1%
COCCCn1c(C(=O)NC2CCCCC2C)cc2c(=O)n3cccc(C)c3nc21 (centres undefined)	3	?	1%	11%	-2	?
CN(C)CCn1cnc2c(c1=N)C(c1ccccc1)c1ccc3ccccc3c1O2 (centres undefined)	2	5.2µM*	1%	-12%	-3	5.2µM*
Cc1ccc(OCCC(=O)OCC(=O)Nc2ccc(Cl)cn2)cc1	-19	35%	9%	0%	5	13%
N#C/C(=C\c1cn(CCOc2ccccc2)c2ccccc12)C(=O)NCc1cccs1	7	?	-12%	-16%	2	32%
CCOC(=O)c1cnn(-c2ncnc3c2oc2ccccc23)c1N	68	30%	-1%	23%	16*	100%
COc1ccc([C@H]2CC(=O)C=C(/C=C/c3ccccc3)C2)cc1OC	.	?	-4%	-28%	.	?
CCn1c(C(=O)OC)cc2c1ccn2-c1ccc(F)cc1	113*	.	-37%	-23%	54*	11%
CCN(CC)CCn1c(=N)n(CC(O)c2ccco2)c2ccccc21 (centres undefined)	-3	?	17%	0%	-3	?
O=[N+]([O-])c1ccccc1CSc1nc2ccccc2o1	75*	154%	25%	-9%	40*	110%
O=C1NC[C@H](CCCCN2CCN(CC3CCCCC3)C(=O)C2=O)N(CC2CCCCC2)C1=O	.	.	.	1%	.	.
O=C(NC1CCCCC1)c1cc2nc3c(c(C(F)(F)F)n2n1)CCCC3	79*	-19%[5.75 µM]	-4%	-2%	45*	-66%
Cc1nnc(SCc2cc(=O)oc3cc(O)ccc23)n1Cc1ccccc1	13	2.1µM*	14%	7%[11.6 µM]	0	?
O=C(O)C1CCN(c2nc(-c3ccccc3)nc3c2oc2ccccc23)CC1	-18	12µM*	-15%	5%	17	?
Cc1ccc(S(=O)(=O)NCC(=O)OCC(=O)c2c(N)n(C)c(=O)n(C)c2=O)cc1	-13	25%	-8%	20%	3	22%
CN(C)C(CNC(=O)CCc1nc2ccccc2s1)c1ccccc1 (centres undefined)	-3	4%	-3%	18%	5	24%
CC(=O)OCCCCCCCCCCC[N+]1(C)CCCCC1	-5	45%	0%	-7%	-2	?
